Experimental findings from PubChem BioAssay (EPA / NIEHS) are described below.

Calls of active or inactive are those of the source. How the source made its calls: active means hit-call score of the fitted dose curve at least 0.9, where 1 is the maximum; inactive means score below 0.9.

Read-out in this experiment: Monokine induced gamma interferon (MIG), CXCL9 (gene 4283)
The experiment is described as follows: BSK_SAg_MIG: BioMAP Diversity Plus: SAg Assay for Monokine induced gamma interferon (MIG) Biomarker Activity (AID 2283092). The conditions noted are these: primary human HUVEC with PBMC; actives raise or lower the signal. As for the experimental part: BSK_SAg is a cell-based, multiplexed-readout assay that uses umbilical vein endothelium and peripheral blood mononuclear cells, a human vascular primary cell co-culture, with measurements taken at 24 hours after chemical dosing in a 96-well plate.BSK_SAg_MIG is an assay component measured in the BSK_SAg assay. It measures MIG antibody related to regulation of gene expression using ELISA technology.Data from the assay component BSK_SAg_MIG was analyzed into 1 assay endpoint. This assay endpoint, BSK_SAg_MIG, was analyzed with bidirectional fitting relative to DMSO as the negative control and baseline of activity. Using a type of binding reporter, gain or loss-of-signal activity can be used to understand changes in the signaling as they relate to the gene CXCL9. Furthermore, this assay endpoint can be referred to as a primary readout, because this assay has produced multiple assay endpoints where this one serves a signaling function. To generalize the intended target to other relatable targets, this assay endpoint is annotated to the cytokine intended target family, where the subfamily is chemotactic factor.
The levels of cell surface (or secreted, indicated by the prefix "s") biomarker endpoints were measured by ELISA. Overt cytotoxicity to cells in confluent adherent cultures (all systems other than the BT system) was assessed by measuring total protein levels using sulforhodamine B (SRB) staining in parallel cultures at the time of biomarker measurements, indicated as SRB endpoints. For proliferation assays for adherent cell types, individual cell types are cultured at sub-confluence and relative cell numbers quantified by SRB staining at time points optimized for each system (48 h: 3C and CASM3C systems; 72 h: BT and HDF3CGF systems; 96 h: SAg system). SRB was performed by staining cells with 0.1% SRB after fixation with 10% TCA and reading wells at 560 nm.Viability and proliferation of PBMC (T cells) was quantified by Alamar Blue reduction for the SAg and BT systems. For PBMC viability (referred to as PBMC Cytotoxicity within the assay endpoint names), cells were plated (75,000/well in a 96-well plate) and then chemical samples added for 1 h before addition of activators, SEB and TSST-1 (20 ng/mL final concentration each). Cells were incubated for 90 h. Then, Alamar Blue (20 uL/well) (Invitrogen, Cat DAL1100) was added for 6 h, and the plates were read with a fluorescence microplate reader at 546/580 nm (excitation/emission). For PBMC proliferation, cells were plated and activated as above but incubated for only 16 h prior to addition of Alamar Blue. Plates were read after 6 h.
Regarding `O=c1n(CC2CO2)c(=O)n(CC2CO2)c(=O)n1CC1CO1` (stereo not given), the outcome was inactive.
Consider `Fc1ccccc1[C@@H](F)COC1CCC(Nc2ncnc3[nH]ncc23)CC1` (stereo not given in full), for which the outcome was inactive.
Take `CCOC(=O)COc1ccc2c(c1)CC(NCC(O)c1cccc(Cl)c1)CC2` (stereo not given): the result was inactive.
The same measure, in the same setting: under `O=C(O)CC(O)C(=O)O` (stereo not given) stands “inactive”; under `CCCCCCCCCCCCCCCO`, “inactive”; under `COc1ccc(-n2nc(C(F)F)cc2-c2ccc(S(C)=O)cc2)cc1` (stereo not given), “inactive”.
For the compound `CC[C@H](C)C(=O)O[C@H]1C[C@@H](C)C=C2C=C[C@H](C)[C@H](CC[C@@H]3C[C@@H](O)CC(=O)O3)[C@H]21`, the outcome was inactive.
The same measure, in the same setting: under `O=c1[nH]c2ccc(S(=O)CCN3CCC(Cc4ccc(F)cc4)CC3)cc2o1` (stereo not given) stands “inactive”; under `C1N2CN3CN1CN(C2)C3`, “inactive”.
For `CC(C)CCO`, the outcome was inactive.
On the same count and under the same terms, next, `CCC(C)(C)C(=O)O[C@H]1C[C@@H](C)C=C2C=C[C@H](C)[C@H](CC[C@@H]3C[C@@H](O)CC(=O)O3)[C@H]21`: “inactive”.
On the same count and under the same terms, under `CC(C)(O)c1coc(S(=O)(=O)NC(=O)Nc2c3c(cc4c2CCC4)CCC3)c1` stands “inactive”.
As to `Clc1nc(Cl)c(Cl)c(Cl)c1Cl`, the AC50 (in general, the midpoint of the concentration-response curve, whichever way the signal moves) is 31.2 µM (active).
Consider `CCCCCCCCO`, for which the outcome was inactive.
Turning to `CCN(C(=O)c1cc(C)cc(OC[C@H](C)Nc2ccncc2)c1)C(C)C`, the result was inactive.
Take `Nc1nc2ncc(CNc3ccc(C(=O)N[C@@H](CCC(=O)O)C(=O)O)cc3)nc2c(=O)[nH]1`: the outcome was inactive.
Still for that read-out and setting: next, `CN(C)c1ccc(N=NS(=O)(=O)O)cc1`: “inactive”; `CCCCC(CC)COC(=O)CCCCCCCCC(=O)OCC(CC)CCCC` (stereo not given): “inactive”.
For `CCOc1cccc(-n2cc(C(=O)N3CCN(c4cc(C(=O)O)c5ccccc5c4)CC3)nc2-c2ccc(C)cc2)c1`, the half-maximal activity concentration (AC50) is 35.4 µM (active).
On to `Nc1cccc(N)c1`, for which the outcome was inactive.
The same measure, in the same setting: next, `NC(=O)NO`: “inactive”.
Take `CCc1cc(SCc2sc(-c3ccc(C(F)(F)F)cc3)nc2CN2CCN(c3ccc(OC)cc3)CC2)ccc1OCC(=O)O`: the AC50 was 14.1 µM (active).
Take `CCCC(=O)OCC`: the outcome was inactive.
On the same count and under the same terms, under `Cc1ccc(O)cc1` stands “inactive”.
As for `O=C(CCCCCCCCc1cccnc1)N1CCC(C=C(c2ccccc2)c2ccccc2)CC1`, the AC50 was 8.63 µM (active).
Consider `CN(C)c1ccc(Cc2ccc(N(C)C)cc2)cc1`, for which the result was inactive.
On the same count and under the same terms, next, `CC1=CC(=O)CC(C)(C)C1`: “inactive”.
For `CC(=O)OC[C@H]1O[C@@](COC(C)=O)(O[C@H]2O[C@H](COC(C)=O)[C@@H](OC(C)=O)[C@H](OC(C)=O)[C@H]2OC(C)=O)[C@@H](OC(C)=O)[C@@H]1OC(C)=O`, the outcome was inactive.
Consider `Nc1ccc(Nc2ccccc2)cc1`, for which the half-maximal activity concentration (AC50) was 15.7 µM (active).
Regarding `CC(C)c1cccc(C(C)C)c1N1C(=O)c2ccc(O)cc2C1=O`, the half-maximal activity concentration (AC50) is 32 µM (active).
Take `CC(C)=CCC/C(C)=C\CO`: the outcome was inactive.
With `O=C(O)CCN(C1(C(=O)NO)CCCC1)S(=O)(=O)c1ccc(Oc2ccc(F)cc2)cc1`, the result was inactive.
For the compound `O=C(NS(=O)(=O)/C=C/c1ccccc1)c1ccc(F)cc1Cl`, the result was inactive.
The same measure, in the same setting: under `Cc1c(-c2cccnc2)c2ccccc2n1CCCCC(=O)O` stands “inactive”; under `CCOC(=O)c1ccc(C2CCC(NC[C@H](O)COc3ccc(O)c(NS(C)(=O)=O)c3)CC2)cc1` (stereo not given in full), “inactive”.
On to `CCCCCCCCCCCCc1ccccc1`, for which the outcome was inactive.
The same measure, in the same setting: under `Cn1c(=O)c2c(ncn2C)n(C)c1=O` stands “inactive”; under `CC(C)=CCCC(C)=CC=O`, “inactive”.
On the same count and under the same terms, under `CC(=O)OCCC(C)C` stands “inactive”; under `COCCOCCOCCOC`, “inactive”.
